Gli-Sufu block – blocks Gli-Sufu signaling in a luciferase reporter; Sufu-KO-LIGHT fibroblasts, Gli luciferase reporter luminescence; inhibition, % at 5 µM; 340,000 compounds, 0.74% hits;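 active means inhibition above about 55%, limit read from the data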;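 further: 0% = DMSO-treated cells and 100% = wells with medium but no cells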
Jurkat NFkB inh – inhibitors of the PMA/ionomycin-induced NF-kB reporter in Jurkat cells; inhibition, % at 4 µM; AID 435003; PMA/ionomycin-induced NF-kB luciferase reporter, luminescence; 330,000 compounds, 0.53% hits; in the data active means inhibition above about 50%
697 NFkB inh – inhibitors of the PMA/ionomycin-induced NF-kB reporter in 697 B cells. 697 B-cell NF-kB luciferase reporter, 16 h. inhibition, % at 4 µM. 330,000 compounds, 0.33% hits. AID 435022; in the data active means inhibition above about 35%
Cardio protect – modulators protecting cardiomyocytes from myocardial damage. H9c2 cardiomyocytes, H2O2 injury protection, ATPLite, 2 h. protection from H2O2 cell death, % at 20 µM. AID 588492. 360,000 compounds, 0.63% hits;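 active means compounds giving at least 50% protection of heart cells from peroxide-induced death in the single-dose screen, raw or plate-pattern-corrected value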;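 further: 0% = DMSO wells with peroxide and 100% = DMSO wells without peroxide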
COUP-TFII inh – inhibitors of human COUP-TFII (NR2F2). HEK293T NGFI-A luciferase reporter, luminescence. inhibition, % at 8.6 µM. P24468. 370,000 compounds, 0.7% hits;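 active means inhibition above a per-plate cutoff, mean inhibition of test wells between control levels plus 3 SD, cut at about 38% in these data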;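 further: cells cotransfected with COUP-TFII expression vector driving the NGFI-A reporter; 0% = median of COUP-TF2 test wells and 100% = reporter-only cells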
Target sequence (P24468 whole entry, looked up): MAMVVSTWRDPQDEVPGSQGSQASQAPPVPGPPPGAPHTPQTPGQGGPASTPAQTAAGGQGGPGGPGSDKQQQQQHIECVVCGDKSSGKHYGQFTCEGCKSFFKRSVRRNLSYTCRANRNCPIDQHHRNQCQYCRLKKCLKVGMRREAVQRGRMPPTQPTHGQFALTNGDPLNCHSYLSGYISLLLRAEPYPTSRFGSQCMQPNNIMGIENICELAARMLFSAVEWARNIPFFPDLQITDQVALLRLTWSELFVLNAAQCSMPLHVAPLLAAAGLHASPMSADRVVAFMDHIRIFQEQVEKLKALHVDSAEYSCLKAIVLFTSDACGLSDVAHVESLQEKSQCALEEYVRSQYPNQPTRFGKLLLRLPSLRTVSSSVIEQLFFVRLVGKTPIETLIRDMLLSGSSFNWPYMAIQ
H9c2 TAG inh – triacylglycerol accumulation inhibition; H9c2 cells, Nile Red lipid (TAG) fluorescence; cells loaded with 200 µM oleic acid; inhibition, % at 12.5 µM; 230,000 compounds, 0.66% hits; AID 651582;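 active means pattern-corrected inhibition of lipid staining of at least 50% with the nuclear-stain viability signal not falling by more than 50%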;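 further: 0% = DMSO wells and 100% = triacsin C control wells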
Jurkat NFkB conf – lowers PMA/ionomycin-induced NF-kB signal in Jurkat cells | AID 435020 | shares compounds with Jurkat NFkB inh | inhibition, % at 4 µM | 2,700 compounds, 27% hits | Jurkat NF-kB luciferase, 16 h;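 active means inhibition reaching about 45% at 4 µM in either replicate, limit read from the data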;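 further: plate controls were PMA/ionomycin stimulated DMSO wells for no effect and unstimulated DMSO wells for full effect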
An asterisk follows results filed as active; x = not tested or not shown. A selection: hits, their analogues and other compounds. The true share with any hit is near 2.6%.

SMILES	Gli-Sufu block	Jurkat NFkB inh	697 NFkB inh	Cardio protect	COUP-TFII inh	H9c2 TAG inh	Jurkat NFkB conf
COc1ccc2sc(N(CCCN(C)C)C(=O)c3ccc(S(=O)(=O)N4CCc5ccccc5C4)cc3)nc2c1	6.0	-34.5	-4.2	-19.7	-19.7	43.8	x
Cc1cccc(-c2nc(=S)c3c(o2)CCCC3)c1	-54.2	-165.7	-138.1	-5.9	-28.6	x	-79.7
COC(=O)C12C=C3CC(C)=C3C(=O)N1Cc1[nH]c3ccccc3c1C2 (stereo not drawn)	x	x	x	x	-8.3	x	x
CC(C)C[C@H]1COc2cccc(F)c2S(=O)(=O)N1C	x	x	x	x	18.2	x	x
CC(=O)Nc1ccc(S(=O)(=O)N2CCCc3ccccc32)cc1	-8.5	63.5*	-48.0	6.2	9.8	x	34.3
C[C@@H]1COc2cc(F)ccc2S(=O)(=O)N1C	x	x	x	x	5.2	x	x
COC(=O)CCCCCCCCCC[N+]1(C)CCCCC1	1.9	1.9	-0.2	-4.3	4.5	-6.7	x
CC(=O)Nc1ccc(-c2csc(Nc3ncccn3)n2)cc1	-67.4	-117.5	-111.8	-3.6	-46.8	-5.5	x
CCCC1C(=O)Nc2ccccc2N1C(=O)c1ccc(C(C)(C)C)cc1 (stereo not drawn)	28.0	-17.5	-25.1	-15.5	1.4	x	x
Cc1ccc(O)c(NC(=O)C2CC(c3c(F)cccc3Cl)=NO2)c1 (stereo not drawn)	7.8	51.0*	-14.9	2.6	2.8	x	14.1
NC(=O)C1CCN(c2nc(-c3ccc(OCc4ccccc4)cc3)cs2)CC1	x	x	x	x	17.4	x	x
N#C/C(=N\Nc1ccc(Cl)cc1)C(=N)N1CCCCC1	-96.6	-200.1	-228.2	-25.4	-61.2	5.9	-102.7
Cc1cc(C(=O)Nc2ccc3ccccc3c2)c(C)o1	-68.4	-176.2	-166.1	-11.7	-20.0	x	-11.9
CN(C)C(=O)CCc1ccc2c3c([nH]c2c1)[C@]1(C)[C@@H](C(=O)N2CCOCC2)C[C@H](CC(=O)NCCCn2ccnc2)C(=O)N1CC3	-6.5	x	15.8	5.0	5.8	5.4	x
COC[C@H]1CCCN1c1ccc2c(c1)O[C@H]1CCN(C1)S2(=O)=O	x	x	x	x	1.4	x	x
CCCCCCCCN1C(=O)[C@@H](CC(=O)NCc2cccc(C(F)(F)F)c2)C[C@@]2(C(=O)OC)C1=C[C@H](C(C)C)O[C@@H]2C1CC1	x	x	x	x	7.3	x	x
COc1cc(/C=C2/SC(=Nc3ccc(O)cc3)NC2=O)ccc1O	-21.9	59.1*	-82.9	6.1	-80.6	58.7*	38.7
Cc1ccc(O)c(NC(=O)c2cc(-c3ccccc3Cl)on2)c1	7.9	51.0*	-39.3	-5.6	-24.6	x	35.5
COc1ccc(-c2cc(C(=O)Nc3cc(C)ccc3O)no2)cc1	-41.8	62.4*	-143.1	-8.8	5.5	x	-33.6
O=C(OC12CCCN(C1)/C(=C/c1cccc(Cl)c1)C2)c1cccc(F)c1 (stereo not drawn)	x	x	x	x	-0.3	x	x
Cc1nc2ccccc2n1-c1ccccc1	-6.8	9.1	-37.0	4.7	-3.0	-5.5	x
COC(=O)c1cc2c(c3c4cc(F)ccc4n(S(=O)(=O)c4ccc(C)cc4)c13)C(=O)N(Cc1ccccc1)C2	x	x	x	x	10.8	x	x
COc1ccc(/C=C/C(=O)c2cc(F)ccc2OC(=O)c2ccccc2C)cc1OC	41.8	59.7*	-97.7	1.2	-70.5	44.7	9.2
CS(=O)(=O)c1ccc(Sc2nc3ccccc3s2)c([N+](=O)[O-])c1	9.4	93.7*	-24.4	-7.9	x	x	58.4*
COc1cc(/C=C2\SC(=Nc3ccccc3OC)NC2=O)ccc1O	5.3	-5.5	4.5	8.2	-15.4	x	x
SMILES	Gli-Sufu block	Jurkat NFkB inh	697 NFkB inh	Cardio protect	COUP-TFII inh	H9c2 TAG inh	Jurkat NFkB conf
Cc1noc(C)c1COc1ccc(C(=O)NNC(=O)c2ccccc2F)cc1	-14.9	56.1*	-49.7	3.5	x	19.8	45.1
CCOCCCNC(=O)c1cc2c(=O)n3cccc(C)c3nc2n1C	0.1	58.0*	-11.8	20.2	11.6	49.4	44.0
O=C(c1nnsc1S(=O)c1ccc(Cl)cc1)N1CCOCC1 (stereo not drawn)	20.9	70.1*	-35.7	-29.5	-10.0	85.5	23.6
Cc1onc(-c2ccc(Cl)cc2)c1-c1ccn(S(=O)(=O)c2cccc(Cl)c2)n1	x	x	x	x	7.6	x	x
Cc1ccc(N/N=C(\C#N)C(=N)N2CCCCCC2)cc1	-86.8	-185.0	-147.6	-23.3	-25.7	-0.7	-89.6
C/C(=N/Nc1ncc(Br)cn1)c1ccc(Br)cc1	-0.1	-33.0	-45.1	2.9	-7.7	19.8	x
Cc1ccc(CNC(=O)COc2ccc(C)nc2[N+](=O)[O-])cc1	-0.2	87.1*	-29.2	1.4	-6.9	x	0.3
CN1CCCCC(NC(=O)c2cccc(C(F)(F)F)c2)C1=O (stereo not drawn)	x	x	x	x	-0.2	x	x
CCn1cc2nc(SCC(=O)Nc3ccc(OC)cc3OC)n(Cc3ccc(OC)cc3)c(=O)c2n1	-0.2	51.5*	-22.5	2.9	4.2	x	29.9
O=C(Nc1ccccc1C(=O)O)c1ccc(Cl)c(S(=O)(=O)N2CCOCC2)c1	3.3	2.7	30.6	-16.8	6.3	0.5	x
CC(=O)c1c(C)n(-c2ccc(Cl)cc2)c2ccc(O)cc12	14.1	-4.7	8.0	11.8	1.9	x	x
Clc1cccc(Cl)c1/C=N/Nc1c(Cl)cncc1Cl	-15.6	72.6*	-35.0	-1.7	-3.8	-0.2	49.4
COc1ccc(NC(=O)COC(=O)Cn2cnc3ccccc32)cc1	-4.3	-0.7	12.7	7.3	5.5	-1.1	x
N#C/C(=N\Nc1ccc(F)cc1)C(=N)N1CCCCCC1	-84.6	-194.3	-181.4	-14.6	-70.1	-3.0	-55.4
COc1ccc(C(=O)COc2ccccc2C(=O)Nc2ccccc2)cc1	-9.7	2.8	1.4	14.3	-7.0	-6.8	x
C/C(=N\Nc1cccc2cccnc12)c1ccc[nH]1	-117.3	-215.7	-146.8	-15.2	-21.9	12.4	-1.6
CCOc1ccccc1NC(=O)Nc1ccc2c(c1)OCO2	-18.4	-18.3	-27.9	0.5	-25.0	-3.1	x
CCCCNC(=O)C[C@H]1C[C@@]2(C(=O)OC)C(=C[C@H](COCc3ccccc3)O[C@@H]2C)N(Cc2ccccc2)C1=O	x	x	x	x	13.2	x	x
COCCNC(=O)c1cc2c(=O)n3cccc(C)c3nc2n1C	-7.2	46.7	-12.2	1.0	-9.4	33.2	x
COc1cccc(Oc2cnc(N)nc2-c2ccc(OC)cc2O)c1	-4.7	50.3*	-47.8	0.4	-7.5	19.8	15.4
CC(NC(=O)c1c(N)[nH]c(C(=O)c2ccc(Cl)cc2)c1-c1ccc(Br)cc1)c1cccc2ccccc12 (stereo not drawn)	x	x	x	x	-13.2	x	x
CC(Oc1ccc(Cl)cc1Cl)C(=O)Nc1ccncc1 (stereo not drawn)	4.3	50.6*	-9.1	-18.2	33.4	11.4	35.8
O=C(CCN1C(=O)/C(=C/c2ccccc2Cl)SC1=S)Nc1ccccn1	-5.5	2.5	4.8	-0.8	6.2	x	x
NC(N)=N/N=C/c1ccc(OS(=O)(=O)c2ccccc2)cc1	32.8	50.1*	-17.0	-5.6	-7.0	x	4.6
COC(=O)[C@]12C[C@H](CC(=O)N3CCCC3)C(=O)N(Cc3ccccc3)C1=C[C@H](C(C)C)O[C@@H]2C1CC1	x	x	x	x	-3.0	x	x

From PubChem BioAssay
